Only some compounds are listed: those with a hit (about 3.4% of all), similar ones and a draw of the others.
AmpC inh detg = blocks E. coli AmpC beta-lactamase in detergent assay; P00811; AmpC hydrolysis of nitrocefin, absorbance 480 nm, 0.01% Triton; Potency, µM (series often up to 114 µM), inactives show top-dose activity change, negative = inhibition, hits mostly inhibitors; hit rate 0.041% among 370,000;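 further: 0% = no-compound wells and -100% = no-enzyme wells; nearly all actives have a fitted effect of over 25% in size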
Target sequence (P00811 whole entry, looked up): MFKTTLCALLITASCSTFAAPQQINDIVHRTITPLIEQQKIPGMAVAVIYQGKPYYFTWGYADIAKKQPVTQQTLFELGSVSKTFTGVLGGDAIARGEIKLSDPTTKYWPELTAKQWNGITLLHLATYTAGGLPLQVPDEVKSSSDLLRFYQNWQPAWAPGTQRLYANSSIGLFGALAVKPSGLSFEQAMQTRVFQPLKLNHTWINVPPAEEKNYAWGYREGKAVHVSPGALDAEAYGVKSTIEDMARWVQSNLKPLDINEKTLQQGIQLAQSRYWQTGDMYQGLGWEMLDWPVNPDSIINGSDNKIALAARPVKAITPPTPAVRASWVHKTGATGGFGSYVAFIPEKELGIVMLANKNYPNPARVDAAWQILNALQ
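20 mM phosphate pH 7.0 + 0.01% (detergent screen) or 0.0001% Triton X-100; 5.3 nM AmpC reagent; cpd preinc 15 min RT; nitrocefin (800 uM stock) to start; A480 q20 s × 4 min; Activity was normalised to no-enzyme and no-compound control wells.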
RE007 growth inh = less growth of the S. pombe RE007 Vpr strain; S. pombe RE007 Vpr strain, BacTiter-Glo ATP luminescence, 24 h; Potency, µM (highest dose often 92.2 µM), without a hit: at the highest dose activity change, negative = less growth, actives largely listed as inhibitors; hit rate 0.21% among 360,000; active means well fitted falling curve with a large enough effect; inconclusive means small, poorly fitted or top-dose-only effect; inactive means no such curve, though single readings can be large or run the other way; further: nearly all actives have a fitted effect of over 50% in size
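Fission yeast strain RE007, carrying one chromosomally integrated HIV-1 vpr copy, was seeded at OD 0.01 in PMG+AL medium with 23 nL pinned compound. After 24 h at 30 °C and 99% humidity, viability was read by BacTiter-Glo luminescence.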
Sm TGR block = S. mansoni TGR enzyme inhibition | purified TGR, DTNB reduction, TNB absorbance 405 nm | Potency, µM (titrated, usually from 114 µM), inactives show top-dose activity change, negative = inhibition, most hits filed as inhibitors | hit rate 3% among 360,000 | AID 485364; further: nearly all actives have a fitted effect of over 60% in size
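Kinetic colorimetric format: TGR-catalysed, NADPH-driven DTNB reduction monitored via TNB absorbance. Enzyme dispensed at 20 nM; compound exposure 15 min at room temperature before reaction start.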
FBPA Giardia inh = Giardia lamblia aldolase inhibition; A8B2U2; purified Giardia FBPA; Potency, µM (doses to about 59.6 µM), for the others: top-dose activity, negative = inhibition, actives largely listed as inhibitors; hit rate 0.71% among 290,000; further: nearly all actives have a fitted effect of over 55% in size
Target sequence (A8B2U2 whole entry, looked up): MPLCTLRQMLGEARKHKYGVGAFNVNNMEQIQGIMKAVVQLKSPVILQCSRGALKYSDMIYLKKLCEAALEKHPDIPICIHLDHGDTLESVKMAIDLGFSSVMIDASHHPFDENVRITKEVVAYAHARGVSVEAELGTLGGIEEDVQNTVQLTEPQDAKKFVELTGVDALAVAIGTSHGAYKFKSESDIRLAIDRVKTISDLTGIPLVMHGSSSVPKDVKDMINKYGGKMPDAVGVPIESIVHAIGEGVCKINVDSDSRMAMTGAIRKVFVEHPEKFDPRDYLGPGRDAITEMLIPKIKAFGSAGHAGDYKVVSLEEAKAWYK
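40 nM FBPA preincubated 10 min at RT with compound (up to 57.5 uM final), then substrate plus GAPDH/TPI/NAD/arsenate coupling and diaphorase/resazurin added. Fluorescence read after 20 min at RT, 525/598 nm.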
AmpC no deterg = blocks E. coli AmpC beta-lactamase in detergent-free assay. hit rate 0.52% among 330,000. AmpC nitrocefin hydrolysis, absorbance 480 nm, 0.0001% Triton. P00811. Potency, µM (doses to about 57.1 µM), for the others: at the highest dose activity change, negative = inhibition, actives largely listed as inhibitors;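 further: plate controls were no compound for no effect and no enzyme for full effect; nearly all actives have a fitted effect of over 20% in size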
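20 mM phosphate pH 7.0 + 0.01% (detergent screen) or 0.0001% Triton X-100; 5.3 nM AmpC reagent; cpd preinc 15 min RT; nitrocefin (800 uM stock) to start; A480 q20 s × 4 min; Activity was normalised to no-enzyme and no-compound control wells.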
* marks the source's active call; other numbers are inactive results; ? = inconclusive; · = not tested or not shown; [ ] = dose if it differs, or a comment. Unless noted, the call rests on the fitted dose curve; in most records, active means well fitted curve in the direction sought with a large enough effect; inconclusive means small, poorly fitted or top-dose-only effect, or another doubt; inactive means no such curve, though single readings can be large; an effect the other way counts as inactive or inconclusive. Unless noted, on the % scale 0 is the no-effect control and ±100 the full control effect; potency means the concentration at half of the fitted maximal effect.

SMILES | AmpC inh detg | RE007 growth inh | Sm TGR block | FBPA Giardia inh | AmpC no deterg
CCc1ccc(-c2nc(CS(=O)CC(=O)O)c(C)o2)cc1 (centres undefined) | -7% | -4% | 0.35µM* | -15% | -16%
C=CCn1c(NCc2cc(Cl)ccc2O)nc2ccccc21 | -17% | -5% | -6% | -2% | 14µM*
O=[N+]([O-])c1cc(S(=O)(=O)/N=C(/c2ccccc2)N2CCOCC2)ccc1Cl | 3% | -12% | 45µM* | -9% | 10%
COc1ccc2nc(N3CCCC3)c(C#N)cc2c1 | ? | -1% | -1% | -7% | -8%
CCOC(=O)c1c(NC(=O)CN2CCCc3ccccc32)sc(C)c1CC | ? | 11% | 7% | 2% | -30%
O=C(NCCc1ccccc1)c1ccc2c(c1)N(Cc1ccccc1)C(=O)CS2=O (centres undefined) | ? | -14% | 7% | 1% | 5µM*
COc1nc(Oc2ccc(C(=O)O)cc2)nc(Oc2ccc(C(=O)O)cc2)n1 | ? | -8% | 6% | 6% | -11%
O=C(CSc1n[nH]c(=O)[nH]c1=O)c1ccc([N+](=O)[O-])cc1 | 4% | 4% | ? | 1% | -17%
Nc1c(C(=O)NCc2ccco2)c2nc3ccccc3nc2n1Cc1ccccc1 | 1% | -4% | 28µM* | ? | 1%
OC1(c2cccs2)CN(c2ccc(Cl)cc2)C2=[N+]1CCCC2 (centres undefined) | -6% | -26% | 2% | 5% | -17%
O=c1c2ccccc2nc2c3ccccc3c(NCc3ccco3)nn12 | 0% | 5% | ? | 6% | -25%
Cn1cnc([N+](=O)[O-])c1NC(C)(C)C | ? | 10% | 5% | 1% | -4%
O=C(C1=C(O)C(=O)N(CCN2CCOCC2)C1c1ccc(F)cc1)c1cc2ccccc2o1 (centres undefined) | 5% | -10% | 28µM* | · | -1%
CCOC(=O)C(=CNc1ccc(C(F)(F)F)cc1Cl)C(=O)OCC | 7% | 3% | 25% | -2% | -2%
C/C=C/C(=O)OCC(=O)Nc1ccc(C)c(S(=O)(=O)N(C)C)c1 | 2% | -18% | 45µM* | 0% | -9%
COCCn1c(C)cc(O)c(C(c2ccc(OC)cc2)N2CCN(c3ccccc3)CC2)c1=O (centres undefined) | -3% | · | 8.9µM* | · | ·
CCOc1cccc(C=Nc2cc(C)cc(C)c2O)c1O | ? | 3% | 4µM* | ? | -46%
Cc1ccc(S(=O)(=O)N(C(=O)c2ccncc2)c2ccc(OC(=O)c3ccncc3)c3ccccc23)cc1 | ? | -11% | 20µM* | -23% | 114%
Cc1cc(NC(=O)OC2CCCCC2)ccc1[N+](=O)[O-] | 5% | 1% | 6% | -8% | -28%
CCC(=O)Nc1cccc(NC(=S)NC(=O)c2cccc(C)c2)c1 | -12% | -5% | 40µM* | -20% | -23%
O=C1c2cc([N+](=O)[O-])cc3cc([N+](=O)[O-])cc(c23)C(=O)N1c1ccccn1 | -1% | 0% | 50µM* | -22% | -23%
CC1(C)Cc2c(cnn2-c2ccccc2)C(=O)/C1=N\NC(=O)c1ccccc1 | ? | -15% | -4% | 2% | -7%
O=C(NCCNC(=O)c1ccccn1)c1ccc(Cl)cc1 | -9% | -3% | -3% | 0% | -10%
CC(=O)Nc1ccc(NC(=O)c2cnn(-c3ccccc3)c2C2CCN(C(=O)OC(C)(C)C)CC2)cc1 | 1% | · | 5µM* | · | ·
CCCC(C)(C)C(=O)N1CCC1(C)C(=O)Nc1ccc(OC)c(OC)c1 (centres undefined) | · | 9% | · | · | ·
SMILES | AmpC inh detg | RE007 growth inh | Sm TGR block | FBPA Giardia inh | AmpC no deterg
COc1ccc(S(=O)(=O)CC(=O)c2cc3cc(Br)ccc3oc2=O)cc1 | 2% | 1% | -35% | · | 28µM*
CN(C)S(=O)(=O)c1cc(NC(=O)CNCc2ccccc2)ccc1Cl | -2% | -12% | 1% | ? | 0%
CCOC(=O)C1CCN(CC(=O)c2c(C)[nH]c3ccccc23)CC1 | 3% | 0% | 35µM* | 0% | -16%
C=CCSc1nnc(N2C(=O)C(O)=C(C(=O)c3ccco3)C2c2ccccc2F)s1 (centres undefined) | -5% | 4% | 11µM* | ? | -47%
C#CCOCCOCCOCCNc1nc(N2CCN(C(=O)CCCCCCCCCCNC(=O)[C@H](CO)n3cc(CCCCCN)nn3)CC2)nc(N2CCN(C(=O)CCCCCCCCCCNC(=O)[C@H](CCCN=C(N)N)n3cc(C[C@@H](C)CC)nn3)CC2)n1 | 4% | · | 45µM* | · | 269%
O=CC1=C(N2CCOCC2)/C(=C\c2ccccc2)CC1 | 2% | ? | 25µM* | -16% | -38%
CCc1ccc(-c2nc(CS(=O)CC(=O)NC3CC3)c(C)o2)cc1 (centres undefined) | -10% | 3% | 4µM* | -3% | 1%
C=CCNC(=S)Nc1ccc(C(N)=O)cc1 | ? | -17% | ? | -13% | -15%
COc1cc(CNCc2ccco2)cc(OC)c1O | -5% | -26% | 16µM* | -17% | -13%
N#Cc1cn(CCCOc2ccccc2)c2ccccc12 | 2% | 2% | 7% | 1% | -19%
COc1ccc(C(=O)Nc2nc3ccc(S(=O)(=O)N4CCCC4)cc3s2)cc1 | 2% | · | -7% | · | ·
CCn1cc(CNCc2cn[nH]c2-c2cc3ccccc3o2)cn1 | 7% | 343% | 0% | -2% | -7%
CC12CCC(C(=O)N(CSC(=S)N/N=C\c3ccccc3O)C1=O)C2(C)C (centres undefined) | -3% | 19% | 20µM* | 23% | -24%
COc1ccc(CNc2cccc3[nH]c(C(F)(F)F)nc23)cc1OC | 3% | · | 20µM* | ? | -11%
CCOC(=O)c1c(NC(=O)COC(=O)c2cnccn2)sc(C(=O)NC)c1C | -9% | -7% | 0% | · | -11%
COc1cc(/C=C2\SC(=S)N(CCC(=O)NCCc3ccccc3)C2=O)cc(OC)c1OC | -9% | 3% | 2% | 1% | -9%
COc1ccc(C(=O)N(Cc2ccco2)Cc2cccs2)c(O)c1 | 13% | -8% | -1% | 13% | -3%
Cc1ccccc1N1C(=O)NC(=O)/C(=C\c2ccc3c(c2)CCCN3Cc2ccccc2)C1=O | 4% | 7% | ? | -10% | -22%
NCCc1ccc(O)c(O)c1 | -10% | 11%[18.4 µM] | 14µM* | ? | 0%
CC(C)Sc1nc(NCc2ccco2)c2c3c(sc2n1)COC(C)(C)C3 | ? | 17% | 22µM* | -10% | 30%
COC(=O)c1ccc(N2C(=O)CC(Sc3n[nH]c(C)n3)C2=O)cc1 (centres undefined) | -9% | -93% | 1.4µM* | -18% | -6%

Source: PubChem
